WT yeast gro inh: growth inhibition of WT yeast, mitochondrial fusion screen | inhibition, % at 10 µM | hit rate 2.1% among 190,000 | AID 1362 | mitochondrial fusion phenotypic screen, WT strain; in the data active means inhibition above about 58%; tested in S. cerevisiae
Insulin prom inh: TRM-6 insulin promoter activity inhibition | inhibition, % at 2 µM | hit rate 0.9% among 130,000 | TRM-6 cells (human fetal islet line), insulin promoter-eGFP reporter, imaging; reporter expression induced with tamoxifen | AID 1273;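 active means inhibition above the mean plus 3 SD, with well images judged a real hit on visual review, cut at about 60% in these data, passing the limit was not always enough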
Ins promoter up: MIN6 insulin promoter up-regulation; MIN6 insulin promoter-GFP reporter, high-content imaging; stronger effect = higher value; z-score at 5 µM; hit rate 0.3% among 190,000;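 active means z-score above 3 at 5 µM with at least 500 cells counted in the well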
Autophagy HCS: modulators of autophagy | MEF GFP-LC3 puncta imaging; test concentration mostly 10 µM | calls only at 10 µM (by protocol) | hit rate 0.98% among 190,000;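 active means percentage of spot-positive cells more than 3 SD above its plate mean, without a fluorescence outlier flag or 80% toxicity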;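 further: spot-positive cell cutoff set from DMSO-treated cells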
L major viab: reduces viability of Leishmania major promastigotes | resazurin fluorescence viability | inhibition, % at 10 µM | AID 1063 | hit rate 9% among 200,000; in the data active means inhibition above about 50%;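 further: promastigotes grown with compound for 44 hours at 28 °C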
* marks the source's active call; other numbers are inactive results; i = inactive; . = no result shown; + = active, no number. Only some compounds are listed: those with a hit (about 11% of all), similar ones and a draw of the others.

SMILES	WT yeast gro inh	Insulin prom inh	Ins promoter up	Autophagy HCS	L major viab
C=C(C)COc1ccc(-c2[nH]ncc2-c2ccccc2OC)c(O)c1	4	69	-0.47	i	28
COc1ccc(OCC#CCN2CC(C)OC(C)C2)cc1 (stereo unspecified)	2	5	0.33	i	57*
Cn1cnc(NCc2ccccc2)c1[N+](=O)[O-]	.	.	-0.13	.	.
CCOC(=O)N1CCN(C(=O)c2ccc3c(c2)sc2nc(-c4ccc(OC)cc4)cn23)CC1	-5	-36	-0.26	i	98*
O=C(Nc1c(-c2ccccc2)nc2ccc(Cl)cn12)c1cccs1	-17	-22	-0.07	i	79*
COc1ccc(CCNC(=O)c2cccs2)cc1OC	-3	.	0.34	i	-10
CCN(CC)c1cc(C)c(C#N)c2nc3ccccc3n12	.	.	-0.47	.	.
Nc1cc(C(=O)c2ccccc2)ccc1N1CCOCC1	-18	-338	-0.26	i	54*
COc1ccc(-c2csc(Nc3ccc(C)cn3)n2)cc1	58*	.	0.57	i	12
CC1CCc2c(sc(NC(=O)CCCn3cnc([N+](=O)[O-])n3)c2C(N)=O)C1 (stereo unspecified)	-12	.	-0.11	i	92*
Cc1n[nH]c(C)c1S(=O)(=O)N1CCN(C2CCCCC2)CC1	-31	-50	0.02	i	-6
O=C(c1ccc(Cn2c(=S)[nH]c3cc4c(cc3c2=O)OCO4)cc1)N1CCN(c2ccccc2)CC1	-3	7	-0.35	i	15
O=C(NC1CCCCC1)N1CCN(CCc2ccccc2)CC1	2	22	0.26	i	60*
CCc1nc2oc3cc(OC)ccc3c(=O)c2c(=O)n1Cc1ccccc1	6	67*	0.65	i	95*
Cn1nc(C(F)(F)F)c(-c2cccc(C(F)(F)F)c2)c1NC(=O)Nc1ccc(F)cc1	.	.	-1.2	.	.
CNC(=O)c1ccc(OCc2ccccc2)c(OC)c1	-14	31	.	i	-1
CCNc1ccc2noc3c2c1C(=O)c1ccccc1-3	46	-371	.	i	9
Cc1cc(C(=O)NNC(=S)Nc2ccccc2)nn1C	-18	.	0.42	i	-6
Cc1ccc(Cl)cc1N1CCN(c2cccc[n+]2C)CC1	11	-39	-0.19	i	74*
CCC1(C)Cc2ccccc2-c2nc3n(c(=O)c21)CCCCC3 (stereo unspecified)	23	-9	-0.03	i	-6
CCOC(=O)c1cccnc1SCC(=O)N(CC)c1cccc(C)c1	24	-72	-0.88	i	91*
Cc1ccc(CN=C(Nc2ccccc2)NC2CCCCC2)cc1	-7	.	-1.1	i	60*
Cc1ccc2cc(C#N)c(SCc3nnc(-c4ccccc4[N+](=O)[O-])o3)nc2c1	-26	-237	-0.06	+	33
Cc1nc(SCC(=O)NC(=O)NCCC(C)C)c2c(-c3cccs3)csc2n1	-10	.	0.88	i	7
Cc1cc(NC(=S)Nc2cccnc2)ccc1Br	7	0	-0.19	i	17
SMILES	WT yeast gro inh	Insulin prom inh	Ins promoter up	Autophagy HCS	L major viab
O=C(C1CC=CCC1)N1CCC(CO)(Cc2ccc(Cl)cc2)CC1 (stereo unspecified)	18	.	-0.83	i	16
CN1CCN(c2ccc(CNS(=O)(=O)c3ccsc3)cc2)CC1	.	.	0.33	.	.
Cc1ccc(S(=O)(=O)c2c(N)n(CCC(C)C)c3nc4ccccc4nc23)cc1	-3	6	1	i	69*
Cc1ccc(NS(=O)(=O)c2cc(C(=O)O)ccc2Cl)c(C)c1	12	12	.	i	-3
O=C(Nc1ccc([N+](=O)[O-])cc1)c1nc[nH]c1C(=O)NC1CCCCC1	0	11	0.12	i	64*
CC(C)N(C(=O)CS(=O)(=O)c1ccc(Cl)c(Cl)c1)C(C)C	0	-19	.	i	85*
Fc1ccc(NC(=S)NC2CCN(Cc3ccccc3)CC2)cc1	5	-47	0.08	i	89*
Cc1ccc(Cn2nc3c(cc2=O)CCc2ccccc2-3)cc1	74*	8	-0.06	i	-4
Cc1cccn2c(=O)c(/C=C(\C#N)C(N)=O)c(N3CCN(Cc4ccc5c(c4)OCO5)CC3)nc12	-23	.	-1.2	i	65*
Cc1ccc(C(c2nnnn2Cc2ccccc2)N2CCN(Cc3ccccc3)CC2)cc1 (stereo unspecified)	13	15	.	i	92*
Cc1nnsc1Sc1ccccc1	6	-45	.	i	-4
CC(C)(C)c1ccc(OCc2ccc(C(=O)NCc3cccnc3)o2)cc1	34	.	-0.54	i	8
Cc1ccc(NC(=O)CCCN2C(=S)NC(C)(C)CC2C)cc1 (stereo unspecified)	-7	.	0.37	i	-4
COC(=O)c1cc(C#N)c(NCc2ccccc2)nc1C	6	.	0.79	i	-5
O=C(N/N=C/c1cccs1)c1cc(-c2ccncc2)nc2ccccc12	-25	-77	-0.09	i	14
O=C(c1ccc(Cl)cc1)c1nnc(-c2ccncc2)o1	13	19	.	i	19
CC(=O)/C=C(\C)NCCNc1c(F)c(F)c(CO)c(F)c1F	-15	.	0.55	i	-8
Cc1ccc(C(=O)Nc2nnc(-c3ccco3)o2)cc1	17	.	-0.02	i	12
CCOC(=O)C1(Cc2cccc(OC)c2)CCN(Cc2ccc3c(c2)OCCO3)CC1	6	.	-0.69	i	95*
O=C1c2ccccc2NC(c2ccc(Cl)cc2Cl)N1O (stereo unspecified)	7	-25	0.1	i	70*
CCC1CCCCN1S(=O)(=O)c1ccc(C(=O)Nc2nnc(-c3cccs3)o2)cc1 (stereo unspecified)	37	10	0.27	i	99*
O=C(CC(c1ccco1)S(=O)(=O)c1ccccc1)c1ccccc1 (stereo unspecified)	0	-17	-0.37	i	-2
COc1ccc(-c2noc(CSc3nnc(CCc4ccccc4)n3-c3ccccc3)n2)cc1OC	37	-68	.	i	72*
CCCc1c(C)[nH]c2ccccc2c1=O	51	71*	0.17	i	18
CCN1CCN(c2nc(-c3ccncc3)nc3ccccc23)CC1	-11	-18	-0.19	i	100*
COc1cccc(OCC(O)CN2CCN(c3ccccc3)CC2)c1 (stereo unspecified)	.	.	0.73	.	.

Screening results: PubChem, several laboratories
